# Screens (PubChem)
# Giardia FBPA inh – Giardia lamblia aldolase inhibition; A8B2U2; purified Giardia FBPA; Potency, µM (highest dose often 59.6 µM), inactives show at the top dose activity, negative = inhibition, most hits filed as inhibitors; 290,000 compounds, 0.71% hits; AID 2451; further: potency means the concentration at half of the fitted maximal effect; on the % scale 0 is the no-effect control and ±100 the full control effect; nearly all actives have a fitted effect of over 55% in size
# Target sequence (A8B2U2 whole entry, looked up): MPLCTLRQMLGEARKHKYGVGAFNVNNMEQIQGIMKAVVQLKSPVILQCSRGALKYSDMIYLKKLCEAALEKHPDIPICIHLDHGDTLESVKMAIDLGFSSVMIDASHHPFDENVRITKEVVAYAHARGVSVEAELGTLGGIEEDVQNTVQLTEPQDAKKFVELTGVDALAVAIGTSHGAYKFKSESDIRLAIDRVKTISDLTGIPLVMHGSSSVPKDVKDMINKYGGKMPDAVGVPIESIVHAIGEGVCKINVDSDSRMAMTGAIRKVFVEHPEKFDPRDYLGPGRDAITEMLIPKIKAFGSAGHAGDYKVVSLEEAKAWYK
#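 Giardia FBPA (40 nM reagent) was preincubated 10 min at RT with compound (up to 57.5 uM final), then substrate plus GAPDH/TPI/NAD/arsenate coupling system with diaphorase/resazurin was added; resorufin fluorescence (525/598 nm) was read after 20 min.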
# NS1 inh – influenza NS1 inhibition; Potency, µM (top dose mostly 46.1 µM), without a hit: at the top dose activity, positive = more growth; 270,000 compounds, 0.4% hits; calls by dose curve; further: potency means the concentration at half of the fitted maximal effect; actives are rising curves; nearly all actives have a fitted effect of over 50% in size
#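 OD600 was taken as the measure of yeast growth restored by compound in an NS1-expressing S. cerevisiae strain. Cells had been washed out of glucose medium and diluted 1:100 into galactose -URA medium, pH 6.0.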
# LmPK inh – LmPK (Leishmania mexicana) enzyme inhibition; AID 1721; Q27686; 290,000 compounds, 0.37% hits; Potency, µM (titrated, usually from 57.5 µM), without a hit: at the top dose activity change, negative = inhibition, most hits filed as inhibitors; purified LmPK, Kinase-Glo ATP luminescence, 1 h; further: potency means the concentration at half of the fitted maximal effect; on the % scale 0 is the no-effect control and ±100 the full control effect
#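 Pyruvate kinase activity monitored as ATP production (luciferase luminescence). Conditions: 0.1 nM enzyme, 0.5 mM PEP, 0.1 mM ADP, 1 h, RT; normalized against uninhibited and no-enzyme wells.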
# Shiga toxin inh – blocks Shiga toxin action in Vero cells; Vero cells, Shiga toxin protein synthesis inhibition reporter; inhibition, % at 38.7 µM; 290,000 compounds, 9.2% hits; in the data active means inhibition mostly above about 28%, no sharp cut-off; inactive means mostly below about 43%; further: 0% is about no effect
# CHX counter – counter-screen for Shiga toxin inhibitors: cycloheximide protein synthesis inhibition; AID 2314; max response, %; cell reporter, cycloheximide protein synthesis inhibition counterscreen; 300,000 compounds, 12% hits; in the data active means max response mostly above about 13%, no sharp cut-off; inactive means mostly below about 14%; further: read at 38.3 µM for the half of the compounds with a filed dose; 0% is about no effect
# Numbers without * were called inactive; ? = inconclusive; / = no result given; + = active, no number; [ ] = remark or other dose. Most compounds without a hit are left out; they make up all but 14% or so of the library. Unless noted, the call rests on the fitted dose curve; in most records, active means well fitted curve in the direction sought with a large enough effect; inconclusive means small, poorly fitted or top-dose-only effect, or another doubt; inactive means no such curve, though single readings can be large; an effect the other way counts as inactive or inconclusive.
SMILES,Giardia FBPA inh,NS1 inh,LmPK inh,Shiga toxin inh,CHX counter
Cc1ccc(C(=O)Cn2nnc3ccccc32)cc1C,-0.4%,-6.5%,-0.5%,139.7*,69.4*
O=C(Nc1scc(-c2ccccc2)c1C(=O)O)c1ccccc1Cl,-11.2%,-36.0%,-2.9%,-6.8,10.3
c1coc(-c2nnc(-c3ccco3)nn2)c1,/,8.8%,?,42.6*,46.5*
COCCN1C(=O)c2cc(C(=O)Nc3cccc(F)c3)ccc2C1Nc1cccc(F)c1 (centres undefined),4.1%,0.1%,2.6%,-12.2,-4.1
COc1ccc(Cn2c(O)c(/C=N/NC(=O)c3ccccc3)c(=O)[nH]c2=O)cc1,?,27.7%,7.8%,74.9*,37.3*
O=C(Nc1ccc(COc2ccccc2)cc1)c1cccc([N+](=O)[O-])c1,1.0%,2.3%,6.9%,-1.8,11.7
CCN(CC)S(=O)(=O)c1cccc(C(=O)N[C@H](C(=O)OCC(N)=O)C(C)C)c1,2.7%,0.7%,0.8%,-13.2,-1.8
Nn1c(SCC(=O)Nc2nc3ccccc3s2)nncc1=O,-0.5%,7.0%,-1.2%,40.3,23.3*
O=C(COc1cccc2ccccc12)Nc1nc2ccccc2[nH]1,-13.8%,-4.0%,5.3%,-1.7,1.9
Cc1c(-c2ccc(OCc3ccccc3)cc2)nc2ccccc2c1C(=O)O,8.4%,6.0%,-5.9%,1.6,8.3
O=C(c1[nH]ncc1-c1cccc(Br)c1)C1CO1 (centres undefined),-15.7%,-1.8%,0.4%,13.5,+
C/C(=N\Nc1ccc(F)cc1F)c1ccc(N2CCOCC2)cc1,-9.1%,/,8.0%,16.0,23.7*
CC(Sc1nccn1C)C(=O)Nc1ccccc1 (centres undefined),-24.2%,-4.2%,-0.7%,-8.3,1.9
O=C(NCC1CCCO1)Nc1cc(Cl)cc(Cl)c1 (centres undefined),-2.9%,-7.5%,-7.8%,21.0,6.0
O=S(=O)(Nc1ccc2c(c1)OCCO2)c1cccs1,-15.4%,-8.2%,-0.9%,82.9*,53.7*
O=C(Nc1ccc(F)cc1)c1ccc2ncsc2c1,-8.5%,-4.3%,0.8%,90.8*,59.4*
COc1ccc(OCCNc2cc(Cl)ccc2[N+](=O)[O-])cc1,-15.1%,7.2%,-3.3%,1.2,17.4*
CC(=O)NC(=O)COC(=O)c1ccc2ncsc2c1,1.4%,/,8.7%,17.5,32.1
O=C1c2ccccc2C(=O)C1(CO)c1ccc(OC(F)F)cc1,-20.7%,10.7%,-10.9%,26.8*,53.3*
FC(F)(F)c1ccccc1-c1ccc2ncnc(NC3CCNCC3)c2c1,0.3%,/,/,/,/
Cc1cc(C)c2c(N)c(C(=O)NN3CC(=O)N(c4ccccc4F)CC3=O)sc2n1,-25.8%,1.3%,-1.0%,17.2,-3.3
C/C=C/C(=O)OCC(=O)Nc1ccc(SC(F)F)cc1,-1.0%,/,-7.5%,35.6,26.3*
O=c1ccc2ccc(Oc3ccc([N+](=O)[O-])cc3[N+](=O)[O-])cc2o1,1.4%,-8.1%,-0.9%,2.7,-4.2
COc1ccc(/C=N/NC(=O)CSCC(=O)Nc2ccccc2)cc1OC,1.0%,22.3%,2.0%,-22.2,-0.7
CSc1ccc(Cl)c(C(=O)Nc2ccc(C)cn2)c1,-4.7%,-1.7%,-2.7%,35.6,24.6*
SMILES,Giardia FBPA inh,NS1 inh,LmPK inh,Shiga toxin inh,CHX counter
COc1ccccc1N1CCN(C(=O)CNC(=O)c2ccc(Cl)cc2Cl)CC1,6.9%,-20.9%,1.7%,-6.0,1.7
O=C(CCc1nnc(-c2ccsc2)o1)N1CCc2c(Cl)cccc2C1,2.6%,-0.3%,-5.2%,104.4*,30.2*
COC(=O)c1ccc(C(NC(=O)OCc2ccccc2)/C(F)=C/[C@@H](C)C(=O)NC2CCCCC2)cc1 (some centres undefined),4.8%,/,/,/,/
CCCCCCc1c(C[C@H](N)C(=O)O)o[nH]c1=O,-21.6%,/,/,/,/
Cc1[nH]c2ccccc2c1C(=O)COC(=O)C1CC(=O)N(Cc2ccco2)C1 (centres undefined),7.6%,?,3.7%,-2.4,-4.2
CC1N(C(=O)N2CCOCC2)CCN1S(=O)(=O)c1ccc(Cl)cc1 (centres undefined),12.2%,-35.9%,-2.7%,-7.8,-4.9
CCOC(=O)CC(=O)c1[nH]c(C)c(C(=O)OCC)c1C,-2.0%,/,5.6%,46.2,26.3*
O=C(NC1CCC(O)CC1)c1ccc(-c2ccc([N+](=O)[O-])cc2)o1 (centres undefined),-3.1%,12.1%,-1.7%,37.1,17.4*
CCOC(=O)c1c(NC(=O)c2c(C(=O)O)cccc2[N+](=O)[O-])sc2c1CCCC2,10.6%,3.8%,-8.3%,-5.6,-0.4
CCOc1ccc2ccccc2c1C(=O)NCC(c1ccc(N(C)C)cc1)N(C)C (centres undefined),-3.8%,0.0%,-4.2%,-15.7,-3.2
COCCCNC(=S)NNC(=O)c1csc(C)n1,?,4.1%,-0.1%,-3.0,0.5
Cc1c(C(=O)NCCCN2CCOCC2)oc2c1C1(CCC2)SCCS1,-11.7%,-9.1%,1.4%,+,7.4
